SMILES strings stand for the structures. Unmarked numbers belong to inactive results. Records with an inconclusive call do not appear. The source made the active and inactive calls. Calls follow the shape of the dose curve; as a rule, active = well fitted curve in the direction sought with a large enough effect; inconclusive = small, poorly fitted or top-dose-only effect, or another doubt; inactive = no such curve, though single readings can be large; an effect the other way counts as inactive or inconclusive.

The text below walks through data of PubChem BioAssay (NCATS).

Assay [1] has as its target Glutathione peroxidase 1 (Homo sapiens) (UniProt P07203). The assay can be described thus: Primary qHTS Assay for Inhibitors of Recombinant Selenoprotein Glutathione Peroxidase 1 (GPX1) (AID 1845191). Also: nearly all actives have a fitted effect of over 65% in size. As to activity, negative = inhibition: % is scaled to controls: 0 for no effect and ±100 for the full control effect. The method in brief:
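10 nM GPX1 + cpd, 30 min RT; start w/ 1 mM GSH, 0.5 mM cumene hydroperoxide, 0.5 mM NADPH, 100 nM GR, 0.01% BSA; buffer 50 mM Tris-HCl pH 7.5, 2 mM EDTA, 150 mM NaCl; Fl 340/450, 0 & 15 min.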

The target in assay [2] is Phospholipid hydroperoxide glutathione peroxidase GPX4 (Homo sapiens) (UniProt P36969). Briefly: Primary qHTS Assay for Inhibitors of Recombinant Selenoprotein Glutathione Peroxidase 4 (GPX4) (AID 1845192). Also: nearly all actives have a fitted effect of over 65% in size. As to activity change, negative = inhibition: series mostly up to about 50 µM; % is scaled to controls: 0 for no effect and ±100 for the full control effect. The method in brief: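 NADPH consumption, followed by fluorescence at 340/450 nm between 0 and 15 min, reports GPX4 activity via coupled glutathione reductase (100 nM). Enzyme 200 nM was pre-exposed to compound 30 min; 0.5 mM cumene hydroperoxide and 1 mM GSH served as substrates.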

The target of assay [3] is Luciferin 4-monooxygenase (Photinus pyralis) (UniProt P08659). The assay can be described thus: Primary firefly luciferase (FLuc) qHTS assay for identification of artifact compounds. (AID 1845220). Also: nearly all actives have a fitted effect of over 60% in size.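 As to activity change, negative = inhibition: series mostly up to about 54 µM; plate controls were DMSO vehicle for no effect and no enzyme for full effect.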 The method in brief: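 Compounds sat 15 min at room temperature with 10 uM luciferin and 10 uM ATP (pH 7.6 Tris acetate). Firefly luciferase (10 nM final) was then added, and luminescence was read 5 min later. Data normalized to no-enzyme and DMSO controls were Hill-fitted.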

Assay [4] in a line: Primary fluorescence-based thiol-reactive (MSTI) qHTS assay for identification of artifact compounds. (AID 1845221). Also: nearly all actives have a fitted effect of over 65% in size. Also: potency is read from the fitted curve at half-maximal effect. As to activity change, negative = thiol reactive: series mostly up to about 54 µM. Summed up: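 Compounds were incubated 1 h at room temperature in the dark with the MSTI probe (4 uM) in PBS pH 7.4, 2% DMSO. Signals were normalized between Acetyl-MSTI and MSTI.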
Assay [5] has as its system Nanoluciferase (engineered Oplophorus gracilirostris luciferase). The assay can be described thus: Primary Nanoluciferase (NLuc) qHTS assay for identification of artifact compounds. (AID 1845222).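 Also: series mostly up to about 54 µM; 0% = DMSO and -100% = no enzyme.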 The method in brief:
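Luminescence from secreted NLuc (filtered, 1:55-diluted S16 cell medium) read 5 min after Nano-Glo substrate; compounds preincubated 15 min, RT. Hill fits of inhibition normalized to DMSO and no-enzyme.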

Assay [6] in a line: Primary redox qHTS assay for identification of artifact compounds. (AID 1845223). Also: potency is read from the fitted curve at half-maximal effect.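 As to redox activity (% of DA3003): 0% = DMSO and 100% = reference compound.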 The method in brief:
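Amplex Red (25 uM) and HRP (250 mU/mL) in HBSS, with compounds for 15 min, then 250 uM DTT for 30 min, room temperature, dark. Fluorescence 525/598 nm read; normalized to DMSO and 10 uM DA3003; Hill fit.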

Sequence of Phospholipid hydroperoxide glutathione peroxidase GPX4 (Homo sapiens) (P36969 whole entry, looked up): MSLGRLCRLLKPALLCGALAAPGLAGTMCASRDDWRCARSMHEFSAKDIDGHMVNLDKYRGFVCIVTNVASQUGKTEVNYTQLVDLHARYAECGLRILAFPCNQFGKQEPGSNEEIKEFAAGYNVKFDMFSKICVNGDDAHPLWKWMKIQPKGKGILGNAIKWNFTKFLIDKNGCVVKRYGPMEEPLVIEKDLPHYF
Sequence of Glutathione peroxidase 1 (Homo sapiens) (P07203 whole entry, looked up): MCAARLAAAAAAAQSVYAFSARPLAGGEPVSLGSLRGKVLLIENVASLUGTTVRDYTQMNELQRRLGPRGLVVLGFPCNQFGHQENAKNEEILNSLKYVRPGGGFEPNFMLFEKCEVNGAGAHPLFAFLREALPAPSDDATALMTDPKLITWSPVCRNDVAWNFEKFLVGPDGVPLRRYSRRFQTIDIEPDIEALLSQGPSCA

For `CCn1cc(NC(=S)Nc2cc(Cl)ccc2OC)c(C(N)=O)n1`, the Potency result in assay [1], in assay [2], in assay [3], in assay [4], in assay [5] and in assay [6] was “inactive” each time.

`CC#CC(=O)N1CCC[C@H]1c1nc(-c2ccc(C(=O)Nc3ccccn3)cc2)c2c(N)nccn12`: the Potency result in assay [1], in assay [2], in assay [3], in assay [4], in assay [5] and in assay [6] was “inactive” in each case.

Turning to `Cc1ccccc1-n1c([C@H](C)Nc2nc(N)nc3nc[nH]c23)nc2cccc(C)c2c1=O`, the Potency entry in assay [1], in assay [2], in assay [3], in assay [4], in assay [5] and in assay [6] was “inactive” each time.

For `C=CC(=O)Nc1cccc(CN2C(=O)N(c3c(Cl)c(OC)cc(OC)c3Cl)Cc3cnc(NCCCCN(CC)CC)nc32)c1`, the Potency entry in assay [1], in assay [2], in assay [3], in assay [4], in assay [5] and in assay [6] was “inactive” throughout.

On to `CC(C)c1cc(C(=O)N2CC[C@H](NC(=O)C3CC3)C2)n[nH]1`, for which the Potency entry in assay [1], in assay [2], in assay [3], in assay [4], in assay [5] and in assay [6] was “inactive” each time.

Consider `Oc1ccc2nc(CN3CCC(Cc4ccccc4F)CC3)[nH]c2c1`, for which the Potency result in assay [1], in assay [2], in assay [3], in assay [4], in assay [5] and in assay [6] was “inactive” throughout.

As to `CCCOC(c1cc2nccc(C(=O)O)c2[nH]1)c1ccccc1Cl` (stereo not given), the Potency result in assay [1], in assay [2], in assay [3], in assay [4], in assay [5] and in assay [6] was “inactive” throughout.

As for `CC1(C)CC[C@]2(C(=O)O[C@@H]3O[C@H](CO)[C@@H](O)[C@H](O)[C@H]3O)CC[C@]3(C)C(=CCC4[C@@]5(C)C[C@@H](O)[C@H](O)C(C)(C)C5[C@H](O)C[C@]43C)[C@@H]2[C@@H]1O` (stereo not given in full), the Potency result in assay [1], in assay [2], in assay [3], in assay [4], in assay [5] and in assay [6] was “inactive” in each case.

Turning to `COC(=O)c1cc(OC)cc(OC)c1C(=O)c1c(OC)cc2c(c1O)C1CCCC(C)(O2)O1` (stereo not given), the Potency result in assay [1], in assay [2], in assay [3], in assay [4], in assay [5] and in assay [6] was “inactive” each time.

On to `CC(CCC1(O)OC2CC3C4CCC5CC(O[C@@H]6O[C@H](CO)[C@@H](O)[C@H](O)[C@H]6O[C@@H]6O[C@@H](C)[C@H](O)[C@@H](O)[C@H]6O)C(O)CC5(C)C4CCC3(C)C2C1C)CO[C@@H]1O[C@H](CO)[C@@H](O)[C@H](O)[C@H]1O` (stereo not given in full), for which the Potency entry in assay [1] and in assay [2] was “inactive” each time. For the same molecule, the activity change, negative = inhibition in assay [3] is -2.32% [at 11.6 µM]. In addition, the activity change, negative = thiol reactive in assay [4] is 141% [at 11.5 µM]. Moreover, the activity, negative = inhibition in assay [5] was 2.24% [at 11.6 µM]. The redox activity (% of DA3003) in assay [6] is 15.2% [at 11.5 µM].

Consider `O=C(O)CCCCCC[C@H]1C(=O)NC(=O)N1CC[C@@H](O)C1CCCCC1`, for which the Potency result in assay [1], in assay [2], in assay [3], in assay [4], in assay [5] and in assay [6] was “inactive” each time.

As for `CC(C)=CCC[C@](C)(O[C@@H]1O[C@H](CO)[C@@H](O)[C@H](O)[C@H]1O)[C@H]1CC[C@]2(C)[C@@H]1[C@H](O)CC1[C@@]3(C)CC[C@H](O)C(C)(C)C3[C@@H](O[C@@H]3O[C@H](CO)[C@@H](O)[C@H](O)[C@H]3O)C[C@]12C` (stereo not given in full), the Potency result in assay [1], in assay [2], in assay [3], in assay [4], in assay [5] and in assay [6] was “inactive” throughout.

`OC/C=C/C=C/[C@H]1Cc2cc(O)cc(O)c2O1`: the Potency result in assay [1], in assay [2], in assay [3] and in assay [5] was “inactive” in each case. The Potency was 8.44 µM (active) in assay [4] and 18.9 µM (active) in assay [6].

As for `C=CC(C)(C)C12C=C(OC)C(=O)N3C(C(C)C)C(=O)NC31N(OC)c1ccccc12` (stereo not given), the Potency result in assay [1], in assay [2], in assay [3], in assay [4], in assay [5] and in assay [6] was “inactive” each time.

Take `COc1cc(C(=O)NC2CCN(C)CC2)ccc1Nc1ncc2c(n1)N(C1CCCC1)CC(F)(F)C(=O)N2C`: the Potency result in assay [1], in assay [2], in assay [3], in assay [4], in assay [5] and in assay [6] was “inactive” throughout.

Regarding `CC(C)=CCC[C@](C)(O)[C@H]1CC[C@]2(C)[C@@H]1[C@H](O)CC1[C@@]3(C)CC[C@H](O)C(C)(C)C3[C@@H](O[C@@H]3O[C@H](CO)[C@@H](O)[C@H](O)[C@H]3O[C@@H]3OC[C@@H](O)[C@H](O)[C@H]3O)C[C@]12C` (stereo not given in full), the Potency result in assay [1], in assay [2], in assay [3], in assay [4], in assay [5] and in assay [6] was “inactive” in each case.

`O=C(Nc1ccc(S(=O)(=O)C(F)(F)F)cc1)C1=CCN(c2ncccc2C(F)(F)F)CC1`: the Potency result in assay [1], in assay [2], in assay [3], in assay [4], in assay [5] and in assay [6] was “inactive” in each case.

For the molecule `COc1cc(Nc2nc3ccccc3nc2NS(=O)(=O)c2ccc(NC(=O)c3ccc(OC)c(C)c3)cc2)cc(OC)c1`, the Potency result in assay [1], in assay [2], in assay [3], in assay [5] and in assay [6] was “inactive” each time. Moreover, the Potency in assay [4] was 1.68 µM (active).

Consider `C=C[C@H]1[C@H](O[C@@H]2O[C@H](CO)[C@@H](O)[C@H](O)[C@H]2O)OC=C(C(=O)OC)[C@H]1CC(=O)O`, for which the Potency entry in assay [1], in assay [2], in assay [3], in assay [4], in assay [5] and in assay [6] was “inactive” in each case.

`Nc1ncnc2c([C@@H]3N[C@H](CO)[C@@H](O)[C@H]3O)c[nH]c12`: the Potency result in assay [1], in assay [2], in assay [3], in assay [4], in assay [5] and in assay [6] was “inactive” throughout.
